PubChem BioAssay (NCI)
About 83,000 compounds went through this panel and 20% of them were active in at least one assay; those are over-represented in the sample as a whole.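 Negative percent growth values reflect cell death: -40 means 40% of the cells present at the start died, and -100 means all died.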 Values without a mark were called inactive. The source made the active and inactive calls. How the source made its calls: active means growth percent below 10; inactive means the rest.

Key:
Test in all cases: NCI-60 one-dose screen, 48 h (100 = growth as untreated, 0 = no growth, -100 = all killed)
Conditions in all cases: 10 µM
NCI-H23 lung = test system: NCI-H23 lung
NCI-H226 lung = test system: NCI-H226 lung
NCI-H322M lung = test system: NCI-H322M lung
HOP-62 NSCLC = test system: HOP-62 NSCLC
NCI-H460 lung = test system: NCI-H460 lung
HOP-92 NSCLC = test system: HOP-92 NSCLC
NCI-H522 lung = test system: NCI-H522 lung
A549/ATCC NSCLC = test system: A549/ATCC NSCLC
786-0 renal = test system: 786-0 renal
COLO 205 colon = test system: COLO 205 colon
DU-145 prostate = test system: DU-145 prostate
K-562 leukemia = test system: K-562 leukemia
MALME-3M melanoma = test system: MALME-3M melanoma
MDA-MB-231 breast = test system: MDA-MB-231 breast
SF-268 CNS = test system: SF-268 CNS
SF-295 CNS = test system: SF-295 CNS
SF-539 CNS = test system: SF-539 CNS
UACC-257 melanoma = test system: UACC-257 melanoma
M14 melanoma = test system: M14 melanoma

Structure (SMILES)	growth (NCI-H23 lung)	growth (NCI-H226 lung)	growth (NCI-H322M lung)	growth (HOP-62 NSCLC)	growth (NCI-H460 lung)	growth (HOP-92 NSCLC)	growth (NCI-H522 lung)	growth (A549/ATCC NSCLC)	growth (786-0 renal)	growth (COLO 205 colon)	growth (DU-145 prostate)	growth (K-562 leukemia)	growth (MALME-3M melanoma)	growth (MDA-MB-231 breast)	growth (SF-268 CNS)	growth (SF-295 CNS)	growth (SF-539 CNS)	growth (UACC-257 melanoma)	growth (M14 melanoma)
COc1ccc(OC)c(-c2cc(-c3c[nH]c4ccccc34)nc(N)c2C#N)c1	-9.65% (active)	14%	24.8%	10% (active)	-42.5% (active)	-36.8% (active)	-5.53% (active)	21.1%	-52.3% (active)	-23.2% (active)	13%	8.61% (active)	-3.02% (active)	12.8%	9.75% (active)	-69.4% (active)	-60.3% (active)	22.4%	-8.47% (active)
O=C(NO)c1ccc(Cn2ccc3c(NCc4ccccc4)ncnc32)cc1	-74.3% (active)	23.8%	30.2%	12.7%	11.1%	-19% (active)	-51.5% (active)	28.1%	22.7%	-60.1% (active)	10.3%	12.2%	-5.08% (active)	-18% (active)	19%	-68.2% (active)	-71.1% (active)	-20.8% (active)	-9.73% (active)
COc1ccc(CN2[C@@H](C(=O)NCc3ccc(C(=O)NO)cc3)Cc3c([nH]c4ccccc34)[C@@H]2C)cc1	15.2%	45.8%	30.5%	37.7%	11.7%	2.77% (active)	-5.15% (active)	41.6%	39.7%	-12.6% (active)	18.6%	12%	0.926% (active)	13%	24.8%	6.57% (active)	17.2%	32.1%	23.3%
COc1ccc(C2N(c3ccc(Br)cc3)N=C(C(C)=O)N2[C@H]2[C@H](OC(C)=O)O[C@H](COC(C)=O)[C@@H](OC(C)=O)[C@@H]2OC(C)=O)cc1 (some centres not stated)	75.4%	69.6%	73.7%	92%	52.1%	79.2%	48.1%	66.1%	92.6%	88.1%	85.7%	65%	93.4%	72.1%	74.9%	64.1%	80.7%	89.9%	81.5%
NS(=O)(=O)c1ccc(NC(=O)CSc2ccc(-c3ccccc3)nn2)c(Br)c1	59.1%	20.5%	64.3%	17.4%	82.4%	-20.3% (active)	42.4%	70.4%	19.5%	137%	75.9%	96%	72.8%	47.7%	20.8%	69.9%	48.5%	100%	99.1%
O=C(CSc1nnc(-c2ccc3nc(-c4ccccc4)[nH]c3c2)o1)Nc1ccc(Cl)cc1	21.4%	31.4%	63.9%	62.9%	48.8%	79.1%	28.7%	57.1%	16.9%	73.2%	73.6%	16.7%	44%	27.4%	59.6%	-14.9% (active)	23.4%	75.3%	39.7%
Cc1cccc(-c2nc(Nc3ccccc3C(=O)O)c3ccccc3n2)c1	20.8%	36.1%	48.7%	46.2%	19.1%	-5.02% (active)	59.9%	43.6%	25%	121%	50.5%	28.7%	37.2%	66.1%	37.5%	27.1%	47.7%	49.2%	25.2%
CN1CCN(c2ccc(C(=O)/C=C/c3ccc(OC(F)F)cc3)cc2)CC1	27.8%	27.7%	70.6%	95.6%	49.2%	61.6%	83.5%	40.2%	61.6%	34.8%	57.8%	6.23% (active)	84.1%	41.5%	81%	47.4%	-39.8% (active)	68.7%	31.6%
O=C(Nc1ccc(Cl)c([N+](=O)[O-])c1)Nc1ccc(Cl)c([N+](=O)[O-])c1	-14.3% (active)	-4.77% (active)	27.7%	30.5%	9.48% (active)	-34.2% (active)	28.1%	26.1%	10.7%	2.69% (active)	18.4%	19.8%	-11.2% (active)	17.5%	18%	0.239% (active)	11.4%	36.9%	18.6%
Cc1ccc2nc(-c3ccc(-c4nnc(SCC(=O)Nc5ccc(Br)cc5)o4)cc3)[nH]c2c1	50.3%	62.1%	80.7%	72.9%	14.4%	91.9%	62.6%	89.5%	84.6%	87.3%	82.9%	7.89% (active)	87.1%	77.9%	80.6%	63.8%	68.3%	96.5%	66.6%
O=C(Cc1ccc2c(c1)CN(C1CCC(=O)NC1=O)C2=O)NCc1cccc2ccccc12 (configuration not stated)	12.7%	1.96% (active)	-4.15% (active)	-23.1% (active)	45.7%	-28.3% (active)	-21.4% (active)	7.72% (active)	-23.6% (active)	-35.7% (active)	-7% (active)	8.3% (active)	-72.2% (active)	-47.5% (active)	-8.53% (active)	-8.76% (active)	-23.3% (active)	32.5%	-70.8% (active)
COc1ccc(/C(CSc2nnc(-c3c[nH]c4ccccc34)n2-c2ccccc2)=N/O)cc1	41.6%	18.2%	36.4%	45%	17.3%	28.2%	36.5%	34.2%	59.7%	36.3%	43%	18.7%	73.1%	60.7%	48.5%	21%	57.3%	50.1%	28.9%
O=C(Nc1nc2ccccc2s1)c1ccc(Br)cc1	74%	67.4%	83.4%	101%	81.6%	100%	75.3%	84.9%	99.6%	107%	97.2%	64.1%	85.2%	93.4%	112%	67.3%	92.8%	85%	96%
